Data: paper PMC8384837, “Expanding the binding specificity for RNA recognition by a PUF domain”

Tests used:
Test in all cases: yeast three-hybrid, YBZ-1, SC-Leu-His + 0.5 mM 3-AT, 4 days
Details in all cases: tags: N-Gal4 AD-HA kept; label: inside an RPR1-promoter hybrid RNA with tandem MS2 sites; ssRNA
[1] = target: PUM1 PUF domain R3-RTA (Homo sapiens, UniProt Q14671 828-1176, C935R;R936T;Q939A)
In short: (§1)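 Pumilio-1 PUF domain libraries, randomized at the three base-contacting residues of each repeat, were co-expressed with matching RNA elements from a centromeric plasmid in strain YBZ-1, which carries a LexA–MS2 coat fusion and a HIS3 reporter. Transformants grew for four days on SC-Leu (input) or on SC-Leu-His + 0.5 mM 3-AT (selection), and the repeat regions were PCR-amplified and Illumina-sequenced. The interaction score is the log change in variant frequency from input to selection. That logarithm is base 2, with a pseudocount of 1 where a variant was absent.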

[2] = target: PUM1 PUF domain R3-YFV (Homo sapiens, UniProt Q14671 828-1176, C935Y;R936F;Q939V)
PUM1 PUF domain R3-YFV, sequence (Q14671 828-1176 C935Y/R936F/Q939V): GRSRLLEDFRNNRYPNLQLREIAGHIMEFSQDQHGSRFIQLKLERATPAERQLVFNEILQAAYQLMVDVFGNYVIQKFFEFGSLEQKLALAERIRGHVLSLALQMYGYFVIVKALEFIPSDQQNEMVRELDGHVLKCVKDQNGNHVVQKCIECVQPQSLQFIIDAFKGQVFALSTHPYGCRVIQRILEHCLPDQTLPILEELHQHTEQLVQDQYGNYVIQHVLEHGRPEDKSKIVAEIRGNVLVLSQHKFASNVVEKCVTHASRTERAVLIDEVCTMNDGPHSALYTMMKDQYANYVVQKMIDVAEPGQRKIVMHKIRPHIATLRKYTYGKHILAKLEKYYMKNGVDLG
In short: as §1

[3] = target: PUM1 PUF domain R3-LFN (Homo sapiens, UniProt Q14671 828-1176, C935L;R936F;Q939N)
PUM1 PUF domain R3-LFN, sequence (Q14671 828-1176 C935L/R936F/Q939N): as the sequence (Q14671 828-1176 C935Y/R936F/Q939V) above, with Y108L, V112N counted along it
In short: as §1

[4] = target: PUM1 PUF domain R8-LFN (Homo sapiens, UniProt Q14671 828-1176, N1122L;Y1123F;Q1126N)
PUM1 PUF domain R8-LFN, sequence (Q14671 828-1176 N1122L/Y1123F/Q1126N): as the sequence (Q14671 828-1176 C935Y/R936F/Q939V) above, with Y108C, F109R, V112Q, N295L, Y296F, Q299N counted along it
In short: as §1

[5] = target: PUM1 PUF domain R4-RVF (Homo sapiens, UniProt Q14671 828-1176, N971R;H972V;Q975F)
PUM1 PUF domain R4-RVF, sequence (Q14671 828-1176 N971R/H972V/Q975F): as the sequence (Q14671 828-1176 C935Y/R936F/Q939V) above, with Y108C, F109R, V112Q, N144R, H145V, Q148F counted along it
In short: as §1

[6] = target: PUM1 PUF domain R5-PRV (Homo sapiens, UniProt Q14671 828-1176, C1007P;Q1011V)
PUM1 PUF domain R5-PRV, sequence (Q14671 828-1176 C1007P/Q1011V): as the sequence (Q14671 828-1176 C935Y/R936F/Q939V) above, with Y108C, F109R, V112Q, C180P, Q184V counted along it
In short: as §1

PUM1 PUF domain R3-RTA, sequence (Q14671 828-1176 C935R/R936T/Q939A): as the sequence (Q14671 828-1176 C935Y/R936F/Q939V) above, with Y108R, F109T, V112A counted along it

For “GGCUAGAACUAGUGGAUCCCCCGGCGCCCGGCGGCUCGAGCCCGGGUAAGUGUAAUUAGUCUGCAUGCCGCCGGGCGCCAUGCCUGCAGGUCGACUCUAGAAAACAUG”, the binding signal [1] was 3.27 log2 enrichment (interaction score) and the binding signal [2] was 0.45 log2 enrichment (interaction score).
In the case of “GGCUAGAACUAGUGGAUCCCCCGGCGCCCGGCGGCUCGAGCCCGGGUAAGUGUAAGUAGUCUGCAUGCCGCCGGGCGCCAUGCCUGCAGGUCGACUCUAGAAAACAUG”, the binding signal [2] was 4.24 log2 enrichment (interaction score) and the binding signal [3] was 5.99 log2 enrichment (interaction score).
In the case of “GGCUAGAACUAGUGGAUCCCCCGGCGCCCGGCGGCUCGAGCCCGGGUAAGCGUAAAUAGUCUGCAUGCCGCCGGGCGCCAUGCCUGCAGGUCGACUCUAGAAAACAUG”, the binding signal [4] was 2.16 log2 enrichment (interaction score).
With “GGCUAGAACUAGUGGAUCCCCCGGCGCCCGGCGGCUCGAGCCCGGGUAAGUGUAAAUAGUCUGCAUGCCGCCGGGCGCCAUGCCUGCAGGUCGACUCUAGAAAACAUG” the binding signal [4] was 0.52 log2 enrichment (interaction score), the binding signal [2] was 1.56 log2 enrichment (interaction score) and the binding signal [5] was 2.93 log2 enrichment (interaction score). The binding signal [6] was 3.15 log2 enrichment (interaction score).
